Reference: PubChem BioAssay (EPA / NIEHS)
Activity calls are given as the source filed them. How the source made its calls: active means hit-call score of the fitted dose curve at least 0.9, where 1 is the maximum; inactive means score below 0.9.

What was measured:
[1] = ATG_E_Box_CIS: Attagene CIS-FACTORIAL HepG2 Assay for human Enhancer Box (E-box) (AID 2282936); settings: HepG2 E-box cis-reporter transcription, actives raise or lower the signal
Procedure, shortened: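 In this cell-based setup, HepG2 cells bearing transfected promoter-driven reporter units were exposed to chemicals for 24 h; reporter transcripts were amplified, 6-FAM-labelled, cut with HpaI and sized by capillary electrophoresis.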

[2] = ATG_M_61_CIS: Attagene CIS-FACTORIAL HepG2 Assay for M61 Transcription Factor (Internal Marker) (AID 2282937); settings: HepG2 Attagene CIS-FACTORIAL M61 internal marker reporter; actives raise or lower the signal
Procedure, shortened: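 Human liver HepG2, transient MRTU transfection (cis promoter elements), 24 h compound. Total RNA → oligo(dT) RT → PCR → FAM label → HpaI → CE. Internal background marker; bidirectional fitting, DMSO = baseline.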

[3] = ATG_EGR_CIS: Attagene CIS-FACTORIAL HepG2 Assay for human Early Growth Response 1 (EGR1) (AID 2282938); settings: HepG2 Attagene CIS-FACTORIAL EGR reporter mRNA; actives raise or lower the signal
Procedure, shortened: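 Transient transfection of human HepG2 with multiple cis-regulated reporter units, chemical exposure 24 h, total RNA isolated. Reverse transcription, PCR, fluorescent labelling and capillary electrophoresis quantify reporter transcripts; activity fitted bidirectionally against DMSO.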

[4] = ATG_M_19_CIS: Attagene CIS-FACTORIAL HepG2 Assay for M19 Transcription Factor (Internal Marker) (AID 2282939); settings: HepG2 Attagene CIS-FACTORIAL M19 internal marker reporter; actives raise or lower the signal
Procedure, shortened: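 Chemical-treated HepG2 (24 h) with MRTU constructs; reporter transcripts detected by fluorescent RT-PCR fragment analysis on capillary electrophoresis. Internal background marker, DMSO as baseline.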

[5] = ATG_Ets_CIS: Attagene CIS-FACTORIAL HepG2 Assay for human Erythroblast Transformation Specific (ETS) (AID 2282941); settings: HepG2 ETS cis-reporter transcription, actives raise or lower the signal
Procedure, shortened: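 Cis-regulated reporter mRNA induction in HepG2 (transient transfection), 24 h exposure, RT-PCR plus capillary electrophoresis detection; DMSO serves as negative control and baseline.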

[6] = target: Hepatocyte nuclear factor 3-beta (Homo sapiens) (UniProt Q9Y261); assay: ATG_FoxA2_CIS: Attagene CIS-FACTORIAL HepG2 Assay for human Forkhead box A2 (FOXA2) (AID 2282942); settings: HepG2 cis-reporter transcription factor activity, 24 h; actives raise or lower the signal
Procedure, shortened: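 Transient MRTU transfection of HepG2 liver cells; 24 h treatment; total RNA → oligo(dT) RT → PCR → FAM primer extension → HpaI cut → CE. Bidirectional fit vs DMSO.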

[7] = ATG_FoxO_CIS: Attagene CIS-FACTORIAL HepG2 Assay for human Forkhead box O (FoxO) (AID 2282943); settings: HepG2 Attagene cis-reporter, FoxO element, mRNA; actives raise or lower the signal
Procedure, shortened: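 HepG2 cells transiently transfected with cis-element-driven reporter units report endogenous FoxO activity. After 24 h chemical exposure, reporter mRNA quantified by RT-PCR, fluorescent labeling, HpaI digestion and capillary electrophoresis; bidirectional fit versus DMSO.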

[8] = ATG_GATA_CIS: Attagene CIS-FACTORIAL HepG2 Assay for human GATA Binding Protein (AID 2282944); settings: HepG2 GATA cis-element reporter, Attagene multiplex mRNA; actives raise or lower the signal
Procedure, shortened: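 Transfected cis-reporter HepG2 cells were treated with chemicals for 24 hours. Total RNA was then converted to cDNA, amplified with reporter-specific primers and analysed by fluorescent capillary electrophoresis, using DMSO-treated wells as baseline.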

[9] = ATG_GLI_CIS: Attagene CIS-FACTORIAL HepG2 Assay for human Zinc Finger Protein GLI1 (AID 2282945); settings: HepG2, Attagene cis-factorial reporter mRNA, GLI element; actives raise or lower the signal
Procedure, shortened: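 Transiently transfected HepG2 cells report endogenous transcription factor activity via cis-element-driven reporter units. After 24 h compound exposure, reporter mRNA was measured by RT-PCR with capillary electrophoresis; bidirectional fitting against DMSO baseline.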

[10] = target: Bile acid receptor (Homo sapiens) (UniProt Q96RI1); assay: ATG_IR1_CIS: Attagene CIS-FACTORIAL HepG2 Assay for human Nuclear Receptor Subfamily 1 Group H Member 4 (NR1H4), IR1 submotif (AID 2282946); settings: IR1 reporter transcription, actives raise or lower the signal
Procedure, shortened: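 Fluorescence of capillary-separated, HpaI-digested RT-PCR reporter products gave IR1-element mRNA induction in HepG2 cells 24 h after dosing. Endogenous transcription factors drove the cis-regulated reporters; activity was fitted bidirectionally against DMSO.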

[11] = ATG_GRE_CIS: Attagene CIS-FACTORIAL HepG2 Assay for human Glucocorticoid Response Elements (GRE) (AID 2282947); settings: HepG2 GRE cis-reporter, Attagene multiplex mRNA; actives raise or lower the signal
Procedure, shortened: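 Fluorescence intensity of reporter-specific cDNA fragments, separated by capillary electrophoresis, provides the signal. Constructs carry cis-regulating promoters in transiently transfected HepG2 liver cells; 24 h incubation; fitting is bidirectional against DMSO.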

[12] = ATG_ISRE_CIS: Attagene CIS-FACTORIAL HepG2 Assay for human Interferon Regulatory Factor 1 (IRF1) binding to an Interferon-Stimulated Response Element (ISRE) (AID 2282948); settings: HepG2 ISRE cis-reporter (Attagene), mRNA transcription readout; actives raise or lower the signal
Procedure, shortened: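 Multiplexed mRNA reporter readout in human liver HepG2 cells: cis-element-driven reporters transfected, compound added for 24 h, transcripts amplified, fluorescently labelled and sized by capillary electrophoresis; curve fitting bidirectional against DMSO.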

[13] = ATG_M_32_CIS: Attagene CIS-FACTORIAL HepG2 Assay for M32 Transcription Factor (Internal Marker) (AID 2282949); settings: HepG2 Attagene cis-factorial M32 reporter, mRNA; actives raise or lower the signal;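 further: background control marker of the multiplexed CIS panel rather than a real target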
Procedure, shortened: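 HepG2 transfectants (cis-regulated reporter transcription units) dosed 24 h. Reporter mRNA by RT-PCR plus CE, analysed as gain or loss relative to DMSO.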

[14] = ATG_M_06_CIS: Attagene CIS-FACTORIAL HepG2 Assay for M06 Transcription Factor (Internal Marker) (AID 2282950); settings: HepG2 Attagene CIS-FACTORIAL M06 internal marker reporter; actives raise or lower the signal
Procedure, shortened: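 Cells (HepG2, transiently carrying cis-driven reporter units) receive chemical for 24 h before RNA isolation. Reporter cDNA is PCR-amplified, FAM-labelled by primer extension, HpaI-digested and sized on a capillary analyser.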

[15] = target: Hypoxia-inducible factor 1-alpha (Homo sapiens) (UniProt Q16665); assay: ATG_HIF1a_CIS: Attagene CIS-FACTORIAL HepG2 Assay for human Hypoxia Inducible Factor 1 (HIF1A) (AID 2282951); settings: HepG2 Attagene cis-factorial HIF1a reporter transcription; actives raise or lower the signal
Procedure, shortened: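 Transient MRTU transfection of human HepG2 liver cells, 24 h compound treatment, then total RNA isolation, oligo(dT) reverse transcription, PCR amplification, fluorescent labelling and capillary electrophoresis of reporter fragments. Gain or loss relative to DMSO.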

[16] = target: Hepatocyte nuclear factor 6 (Homo sapiens) (UniProt Q9UBC0); assay: ATG_HNF6_CIS: Attagene CIS-FACTORIAL HepG2 Assay for human Hepatocyte Nuclear Factor 6 (HNF6) (AID 2282952); settings: HepG2 Attagene cis-factorial HNF6 reporter transcription; actives raise or lower the signal
Procedure, shortened: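 Activity values derive from bidirectional fitting against DMSO of reporter mRNA levels, measured by capillary electrophoresis of labelled RT-PCR products from HepG2 cells exposed 24 h.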

[17] = ATG_MRE_CIS: Attagene CIS-FACTORIAL HepG2 Assay for human Metal Responsive Element (MRE) (AID 2282954); settings: HepG2 MRE cis-reporter transcription, Attagene multiplex; actives raise or lower the signal
Procedure, shortened: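 Measured here is mRNA induction from an MRE cis-element reporter in HepG2 after 24 h, quantified by fluorescence of labelled RT-PCR products on capillary electrophoresis; gain- and loss-of-signal fits use DMSO as baseline.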

[18] = ATG_PBREM_CIS: Attagene CIS-FACTORIAL HepG2 Assay for human Phenobarbital-responsive Enhancer Module (PBREM) (AID 2282955); settings: HepG2 PBREM cis-reporter, Attagene multiplexed transcription; actives raise or lower the signal
Procedure, shortened: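 Endogenous transcription factors in human liver HepG2 cells drive a PBREM cis-element reporter, whose transcript level after 24 h treatment is quantified by RT-PCR with capillary electrophoresis; activity fitted in both directions against DMSO.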

[19] = target: Heat shock factor protein 1 (Homo sapiens) (UniProt Q00613); assay: ATG_HSE_CIS: Attagene CIS-FACTORIAL HepG2 Assay for human Heat Shock Transcription Factor 1 (HSE) (AID 2282953); settings: HepG2 HSE cis-reporter, Attagene RNA transcription; actives raise or lower the signal
Procedure, shortened: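 Liver-derived HepG2 cells carry transiently introduced multiple reporter units governed by cis promoters. Reporter RNA measured 24 h post-dose through reverse transcription, PCR amplification, fluorescent labelling and capillary electrophoresis, normalised to DMSO.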

Hepatocyte nuclear factor 6 (Homo sapiens), sequence (Q9UBC0 whole entry, looked up): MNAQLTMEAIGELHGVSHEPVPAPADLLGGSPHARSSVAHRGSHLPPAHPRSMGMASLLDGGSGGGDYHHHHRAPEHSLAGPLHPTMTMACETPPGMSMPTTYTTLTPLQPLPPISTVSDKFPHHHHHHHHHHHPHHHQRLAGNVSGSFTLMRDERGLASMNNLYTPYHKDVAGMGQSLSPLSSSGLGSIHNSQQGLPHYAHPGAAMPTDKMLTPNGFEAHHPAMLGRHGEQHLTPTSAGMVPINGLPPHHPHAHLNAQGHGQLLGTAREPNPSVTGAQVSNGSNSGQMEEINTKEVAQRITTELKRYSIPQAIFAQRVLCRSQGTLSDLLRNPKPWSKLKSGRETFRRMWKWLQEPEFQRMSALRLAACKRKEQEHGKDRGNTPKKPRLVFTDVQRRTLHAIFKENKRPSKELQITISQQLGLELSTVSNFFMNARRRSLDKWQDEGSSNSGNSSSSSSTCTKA
Hepatocyte nuclear factor 3-beta (Homo sapiens), sequence (Q9Y261 whole entry, looked up): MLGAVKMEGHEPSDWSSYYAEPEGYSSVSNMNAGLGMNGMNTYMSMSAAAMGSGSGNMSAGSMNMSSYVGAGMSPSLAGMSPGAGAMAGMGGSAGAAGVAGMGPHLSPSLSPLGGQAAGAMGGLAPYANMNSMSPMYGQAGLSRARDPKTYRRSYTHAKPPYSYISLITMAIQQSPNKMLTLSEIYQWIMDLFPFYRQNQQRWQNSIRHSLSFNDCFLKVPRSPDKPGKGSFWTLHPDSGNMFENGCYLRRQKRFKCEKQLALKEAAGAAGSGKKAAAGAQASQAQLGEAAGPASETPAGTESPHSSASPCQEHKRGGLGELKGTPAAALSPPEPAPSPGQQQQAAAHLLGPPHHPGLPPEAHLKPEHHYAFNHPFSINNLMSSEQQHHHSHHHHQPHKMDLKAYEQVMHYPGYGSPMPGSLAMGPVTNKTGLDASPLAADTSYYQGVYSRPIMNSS
Bile acid receptor (Homo sapiens), sequence (Q96RI1 whole entry, looked up): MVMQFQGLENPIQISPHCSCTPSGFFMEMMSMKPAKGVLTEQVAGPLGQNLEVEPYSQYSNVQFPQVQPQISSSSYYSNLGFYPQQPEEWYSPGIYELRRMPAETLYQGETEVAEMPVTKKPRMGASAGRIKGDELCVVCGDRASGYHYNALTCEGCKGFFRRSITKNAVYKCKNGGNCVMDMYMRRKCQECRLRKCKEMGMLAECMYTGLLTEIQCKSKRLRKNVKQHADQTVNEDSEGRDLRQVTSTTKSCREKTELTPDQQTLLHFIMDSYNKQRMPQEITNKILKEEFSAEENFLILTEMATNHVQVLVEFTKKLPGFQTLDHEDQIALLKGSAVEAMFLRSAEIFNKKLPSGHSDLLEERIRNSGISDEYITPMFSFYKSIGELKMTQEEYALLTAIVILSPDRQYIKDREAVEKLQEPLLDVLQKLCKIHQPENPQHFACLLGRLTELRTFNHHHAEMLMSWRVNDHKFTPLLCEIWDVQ
Hypoxia-inducible factor 1-alpha (Homo sapiens), sequence (Q16665 whole entry, looked up, the tested form may be a part): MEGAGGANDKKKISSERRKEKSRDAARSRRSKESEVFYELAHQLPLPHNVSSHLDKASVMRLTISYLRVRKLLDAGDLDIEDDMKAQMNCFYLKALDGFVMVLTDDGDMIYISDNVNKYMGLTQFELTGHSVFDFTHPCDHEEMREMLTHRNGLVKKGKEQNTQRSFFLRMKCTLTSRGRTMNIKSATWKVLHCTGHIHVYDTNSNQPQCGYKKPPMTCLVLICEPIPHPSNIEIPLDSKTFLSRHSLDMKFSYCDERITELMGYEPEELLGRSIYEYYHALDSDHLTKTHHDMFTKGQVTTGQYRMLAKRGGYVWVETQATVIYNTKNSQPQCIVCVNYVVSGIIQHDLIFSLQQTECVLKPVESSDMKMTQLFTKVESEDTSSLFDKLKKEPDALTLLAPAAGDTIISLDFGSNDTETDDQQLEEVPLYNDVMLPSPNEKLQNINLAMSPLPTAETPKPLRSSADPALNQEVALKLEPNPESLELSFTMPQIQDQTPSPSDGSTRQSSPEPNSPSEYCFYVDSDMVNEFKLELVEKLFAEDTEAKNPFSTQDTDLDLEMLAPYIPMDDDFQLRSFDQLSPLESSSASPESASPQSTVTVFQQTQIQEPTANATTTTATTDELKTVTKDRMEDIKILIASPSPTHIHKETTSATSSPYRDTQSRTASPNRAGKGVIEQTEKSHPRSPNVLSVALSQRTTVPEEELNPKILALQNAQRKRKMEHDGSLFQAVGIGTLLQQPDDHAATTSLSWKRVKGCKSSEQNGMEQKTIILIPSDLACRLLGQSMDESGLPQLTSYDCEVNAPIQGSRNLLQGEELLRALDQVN
Heat shock factor protein 1 (Homo sapiens), sequence (Q00613 whole entry, looked up): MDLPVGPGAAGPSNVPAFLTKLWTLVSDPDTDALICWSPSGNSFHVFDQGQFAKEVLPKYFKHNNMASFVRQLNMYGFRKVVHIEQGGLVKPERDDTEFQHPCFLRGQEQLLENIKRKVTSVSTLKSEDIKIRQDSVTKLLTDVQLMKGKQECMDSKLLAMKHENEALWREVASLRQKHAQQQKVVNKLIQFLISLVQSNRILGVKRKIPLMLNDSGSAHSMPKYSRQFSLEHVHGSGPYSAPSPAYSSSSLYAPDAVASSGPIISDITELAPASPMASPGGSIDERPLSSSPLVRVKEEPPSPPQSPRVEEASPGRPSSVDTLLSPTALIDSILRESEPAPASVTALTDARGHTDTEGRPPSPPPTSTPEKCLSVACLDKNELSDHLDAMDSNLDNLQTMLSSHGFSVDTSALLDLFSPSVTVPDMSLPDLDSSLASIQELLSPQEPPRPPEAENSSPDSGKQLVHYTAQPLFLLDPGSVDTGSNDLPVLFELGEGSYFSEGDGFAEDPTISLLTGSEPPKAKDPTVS

Q: What does the source list for CSCCC=O?
A: outcome [1]: inactive; outcome [2]: inactive; outcome [3]: inactive; outcome [4]: inactive; outcome [5]: inactive; outcome [6]: inactive; outcome [7]: inactive; outcome [8]: inactive; outcome [9]: inactive; outcome [10]: inactive; outcome [11]: inactive; outcome [12]: inactive; outcome [13]: inactive; outcome [14]: inactive; outcome [15]: inactive; outcome [16]: inactive; outcome [17]: inactive; outcome [18]: inactive

Q: With CCc1cc(Cc2cc(CC)cc(C(C)(C)C)c2O)c(O)c(C(C)(C)C)c1 as the compound, how does the outcome [1] read?
A: inactive

Q: And the outcome [2]?
A: inactive

Q: And the AC50 [3]?
A: 18.5 µM (active)

Q: And the outcome [4]?
A: inactive

Q: What about the outcome [5] of the same compound?
A: inactive

Q: And the outcome [6]?
A: inactive

Q: And the outcome [7]?
A: inactive

Q: What about the outcome [8] of the same compound?
A: inactive

Q: And the AC50 [9]?
A: 17.1 µM (active)

Q: What about the outcome [10] of the same compound?
A: inactive

Q: And the outcome [11]?
A: inactive

Q: What about the AC50 [12] of the same compound?
A: 17.4 µM (active)

Q: And the outcome [13]?
A: inactive

Q: And the outcome [14]?
A: inactive

Q: And the AC50 [15]?
A: 16.7 µM (active)

Q: What about the outcome [16] of the same compound?
A: inactive

Q: And the AC50 [19]?
A: 18.5 µM (active)

Q: And the AC50 [17]?
A: 18.1 µM (active)

Q: And the outcome [18]?
A: inactive

Q: With CCOC(=O)CC(C)O (stereo unspecified) as the compound, how does the outcome [1] read?
A: inactive

Q: And the outcome [2]?
A: inactive

Q: And the outcome [3]?
A: inactive

Q: And the outcome [4]?
A: inactive

Q: And the outcome [5]?
A: inactive

Q: What about the outcome [6] of the same compound?
A: inactive

Q: What about the outcome [7] of the same compound?
A: inactive

Q: And the outcome [8]?
A: inactive

Q: And the outcome [9]?
A: inactive

Q: What about the outcome [10] of the same compound?
A: inactive

Q: And the outcome [11]?
A: inactive

Q: What about the outcome [12] of the same compound?
A: inactive

Q: What about the outcome [13] of the same compound?
A: inactive

Q: And the outcome [14]?
A: inactive

Q: And the outcome [15]?
A: inactive

Q: What about the outcome [16] of the same compound?
A: inactive

Q: What about the outcome [19] of the same compound?
A: inactive

Q: And the outcome [17]?
A: inactive

Q: What about the outcome [18] of the same compound?
A: inactive
